Hits are enriched below; roughly 7.1% of the tested compounds scored in any of these assays.
Lassa entry = Lassa virus entry inhibition; Lassa virus pseudotyped entry inhibition, cell-based qHTS; Potency, µM (titrated, usually from 49.2 µM), without a hit: at the top dose activity change, negative = inhibition, actives largely listed as inhibitors; 4.1% of 18,000 active; AID 720533
MARV entry inh = inhibitors of Marburg virus binding or entry into cells; Marburg virus pseudotype entry/binding inhibition, cell-based; Potency, µM (top dose mostly 49.2 µM), inactives show top-dose activity change, negative = inhibition, most hits filed as inhibitors; 6.5% of 18,000 active; AID 720532
Active calls of the source: *; [ ] = dose if it differs, or a comment. Calls come from the whole dose curve; tested in HEK293 cells. % is set by controls: 0 for no effect and ±100 for the full control effect; potency is the fitted concentration of half-maximal effect.

What do the screens show for `Oc1cc2c(cc1O)[C@H]1c3ccccc3CN[C@H]1CC2`?
Lassa entry: inconclusive; MARV entry inh: 25µM*

What do the screens show for `C#C[C@]1(O)CC[C@H]2[C@@H]3CCC4=CC(=O)CC[C@@H]4[C@H]3C(=C)C[C@@]21CC`?
Lassa entry: -20%; MARV entry inh: 8%

What do the screens show for `CCCNC(=O)OC[C@H]1O[C@H](CCON=CC[C@@H]2C=C[C@H](OC(C)=O)[C@@H](COC(C)=O)O2)C=C[C@H]1Oc1ccc(OC)cc1`?
MARV entry inh: 6%[8.59 µM]

How did CCC(=O)N1C2=C(c3ccccc3[C@@H]1CC(=O)Nc1ccc3ccccc3c1)[C@H]1C(=O)N(c3ccccc3)C(=O)[C@@H]1[C@H](C)C2 do in these assays?
Lassa entry: 14%[8.59 µM]; MARV entry inh: inconclusive

Results for CCCC[C@@H](C)/C=C(C)/C=C(\C)C(=O)NC1=C[C@@](O)(/C=C/C=C/C=C/C(=O)NC2=C(O)CCC2=O)[C@@H]2O[C@@H]2C1=O ?
Lassa entry: 16µM*; MARV entry inh: 5.6µM*

How did CC1(S(=O)(=O)O)CC(=O)c2ccccc2C1=O (stereo not given) do in these assays?
Lassa entry: 25µM*; MARV entry inh: 14µM*

Results for COc1cccc2c1[C@H](C=Cc1ccccc1)[C@@H]([C@H](O)COC(C)=O)OC2 ?
Lassa entry: 10%[8.59 µM]; MARV entry inh: 16%[8.59 µM]

What do the screens show for `Cc1cc(-c2ccc(N=Nc3ccc4c(S(=O)(=O)O)cc(S(=O)(=O)O)c(N)c4c3O)c(C)c2)ccc1N=Nc1ccc2c(S(=O)(=O)O)cc(S(=O)(=O)O)c(N)c2c1O`?
Lassa entry: inconclusive; MARV entry inh: -21%

How did COc1ccc2c(c1)CCc1cnc(-n3ncc(C(=O)NCCCN4CCOCC4)c3C)nc1-2 do in these assays?
Lassa entry: -7%; MARV entry inh: inconclusive

How did O=C1CSC2(CCN(CCCN3c4ccccc4Sc4ccc(Cl)cc43)CC2)N1 do in these assays?
Lassa entry: inconclusive; MARV entry inh: 22µM*

What do the screens show for `CCOC(=O)NN=C1C[C@@H](O)[C@@H](O)[C@@H]2[C@H]3C(=O)N([C@@H](C)c4ccccc4)C(=O)[C@@H]3CC[C@@H]12`?
Lassa entry: -24%[8.59 µM]; MARV entry inh: -22%[8.59 µM]

Results for CC(=O)[C@@]1(O)CC[C@H]2[C@@H]3CCC4=CC(=O)CC[C@]4(C)[C@H]3CC[C@@]21C ?
Lassa entry: -30%; MARV entry inh: -6%

How did CCCC[C@]12Cc3cc(C#N)ccc3[C@H](O1)c1c(cc(C)n(Cc3ccccc3)c1=O)O2 do in these assays?
Lassa entry: -8%[8.59 µM]; MARV entry inh: -23%[8.59 µM]

Results for C#CCCCON=C1C[C@@H](O)[C@H](O)[C@H]2[C@@H]3C(=O)N(C4CCCCC4)C(=O)[C@@H]3CC[C@H]12 ?
Lassa entry: 14%[8.59 µM]; MARV entry inh: inconclusive

How did CCCCCCCCCCCCSCCOCCO do in these assays?
Lassa entry: -13%; MARV entry inh: 18%

Results for Cc1ccccc1-c1cnc(-c2ccncc2)nc1C1CCCN(Cc2ccccc2O)C1 (stereo not given) ?
Lassa entry: -28%; MARV entry inh: inconclusive

Results for O[C@@H]1C[C@H](c2ccccc2)N(CC2CCCCC2)C[C@@H]1n1cc(C2CC2)nn1 ?
Lassa entry: -21%; MARV entry inh: -27%

What do the screens show for `O=C(O)c1ccc(OCCCOc2ccc(C(=O)O)cc2)cc1`?
Lassa entry: 4%; MARV entry inh: 8%

How did CC(=O)N[C@@H](CC(C)C)C(=O)N[C@@H](CC(C)C)C(=O)N[C@H](C=O)CCCN=C(N)N do in these assays?
Lassa entry: 11%; MARV entry inh: 0.11µM*

How did CC(=O)Oc1ccc2c(c1OC(C)=O)OCC1(O)Cc3c(cc(OC(C)=O)c(OC(C)=O)c3OC(C)=O)C21 (stereo not given) do in these assays?
Lassa entry: -19%; MARV entry inh: 7.9µM*

Results for Cc1ccc(NC(=O)c2ccnc(N3CCCC3)c2)cc1-c1ccc(C(=O)NCC2CC2)cc1 ?
MARV entry inh: 45%

How did CC#CCN1c2ccccc2[C@]23CCC(=O)N(Cc4ccco4)C2=NC(C(=O)OC)=C(C(=O)OC)[C@H]13 do in these assays?
Lassa entry: -20%[8.59 µM]; MARV entry inh: inconclusive

What do the screens show for `COC(=O)C(C(=O)OC)[C@@H]1O[C@@]23COCC[C@]2(C)[C@@H]3c2ccccc21`?
Lassa entry: -9%[8.59 µM]; MARV entry inh: 17%[8.59 µM]

What do the screens show for `NS(=O)(=O)c1ccc(N=Nc2c(O)[nH]c3ccc(C(=O)NCCCn4ccnc4)cc23)cc1`?
Lassa entry: inconclusive; MARV entry inh: -12%

How did COC[C@H]1O[C@@H](c2c(OC)cc(OC)cc2OC)[C@H](OC)[C@@H](OC)[C@H]1OC do in these assays?
Lassa entry: 3%[8.59 µM]; MARV entry inh: -10%[8.59 µM]

How did O=C(O)c1ccc(CCN2CCN(CC=Cc3ccc(Cl)cc3)CC2)cc1 do in these assays?
Lassa entry: 0%; MARV entry inh: 11%

What do the screens show for `NC[C@@H]1O[C@H](C23CC4CC(CC(C4)C2)C3)Cc2c1ccc(O)c2O`?
Lassa entry: inconclusive; MARV entry inh: 13µM*

What do the screens show for `O[C@@H]1CN(Cc2cccs2)[C@@H](c2ccccc2)C[C@@H]1n1cc(C2CC2)nn1`?
Lassa entry: -7%; MARV entry inh: -24%

What do the screens show for `CCN(CC)CCOC(=O)C(C)(c1ccccc1)c1ccccc1`?
Lassa entry: inconclusive; MARV entry inh: 28µM*

How did C=CCOC(=O)N[C@H](c1ccc2ccccc2c1)[C@H](C)C=CCC(=O)OC do in these assays?
MARV entry inh: -4%[8.59 µM]

How did O=C(OC1CNC(C#Cc2cc3ncnc(Nc4ccc5c(cnn5Cc5ccccc5)c4)c3s2)C1)N1CCOCC1 (stereo not given) do in these assays?
Lassa entry: 0.4µM*; MARV entry inh: inconclusive

How did O=C(Nc1ccc(S(=O)(=O)N2CCOCC2)cc1)c1cc(Cl)ccc1NS(=O)(=O)c1ccc(Cl)s1 do in these assays?
Lassa entry: -14%; MARV entry inh: 13%

Results for CC1(C)N=C(N)N=C(N)N1c1ccc(Cl)cc1 ?
Lassa entry: 11µM*; MARV entry inh: 7.1µM*

What do the screens show for `COC(=O)[C@H](CC(C)C)N(Cc1ccc(Br)cc1)S(=O)(=O)CCl`?
Lassa entry: 21%; MARV entry inh: -7%

Results for CSc1ncnc2c1ncn2C1OC(CO)C(O)C1O (stereo not given) ?
Lassa entry: 0.35µM*; MARV entry inh: 0.5µM*

How did COC(=O)N1C(C)=Cc2ccccc2C1CC(C)=CC(C)=O (stereo not given) do in these assays?
Lassa entry: -6%[8.59 µM]; MARV entry inh: -10%[8.59 µM]

What do the screens show for `CCN1C(=O)NC(c2cccs2)C(C(C)=O)=C1C` (stereo not given)?
Lassa entry: -8%[8.59 µM]; MARV entry inh: inconclusive

What do the screens show for `CC(=O)C1=C(C)C[C@@]2(CC1)C(=O)[C@H](Cc1ccccc1)N(Cc1ccccc1)S2(=O)=O`?
Lassa entry: 7%; MARV entry inh: -17%

How did CCN1C(=NCCCOC(C)C)NC(c2ccccc2)C(C(=O)OC)=C1C (stereo not given) do in these assays?
Lassa entry: 7%[8.59 µM]; MARV entry inh: -3%[8.59 µM]

Results for CN(CCc1ccc(Cl)c(Cl)c1)CCN1CCCCCC1 ?
Lassa entry: inconclusive; MARV entry inh: 10µM*

Results for COC1[C@@H](O[C@@H]2O[C@H](C)[C@@H](O[C@H]3C[C@@](C)(O)[C@H](OC(=O)CC(C)C)[C@H](C)O3)[C@H](N(C)C)[C@H]2O)[C@@H](CC=O)C[C@@H](C)[C@@H](O)/C=C/C=C/C[C@@H](C)OC(=O)C[C@H]1OC(C)=O (stereo not given in full) ?
Lassa entry: 9%[17.8 µM]; MARV entry inh: 7%[17.8 µM]

How did COc1cc(/C=C/C(=O)O)ccc1O do in these assays?
Lassa entry: -12%; MARV entry inh: 8%

How did COC(=O)CC=C[C@@H](C)[C@@H](C=NOC[C@@H](C)[C@H](OCc1ccccc1)C(C)C)NS(=O)(=O)c1ccc(C)cc1 do in these assays?
MARV entry inh: -14%[8.59 µM]

Results for CN(C)CCOC(c1ccc(Cl)cc1)c1ccccn1 (stereo not given) ?
Lassa entry: -6%; MARV entry inh: inconclusive

How did COC(=O)C1=C(C)N(Cc2ccccc2)C(=O)NC1c1cccc(F)c1 (stereo not given) do in these assays?
Lassa entry: 9%[8.59 µM]; MARV entry inh: 3%[8.59 µM]

What do the screens show for `COC1=CC23CCCN2CCc2cc4c(cc2C3C1O)OCO4` (stereo not given)?
Lassa entry: -5%; MARV entry inh: 3%
